About 1,500 (0.42%) of roughly 360,000 compounds were called active. No stated cut-off is given here; in the data, active means inhibition above about 13% (passing the limit was not always enough); inactive means the rest. This excerpt belongs to a sample that is enriched for actives.
What follows are compounds tested against Lon protease (Escherichia coli (strain K12)) (UniProt P0A9M0) (assay: E. coli eLon protease inhibition – biochemical, fluorescence polarization, primary screen (AID 602123;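 further: 0% = enzyme with probe and DMSO and 100% = no enzyme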)). Conditions: purified E. coli Lon protease, at 7.94 µM, stronger effect = higher value.
Lon protease (Escherichia coli (strain K12)), sequence (P0A9M0 whole entry, looked up): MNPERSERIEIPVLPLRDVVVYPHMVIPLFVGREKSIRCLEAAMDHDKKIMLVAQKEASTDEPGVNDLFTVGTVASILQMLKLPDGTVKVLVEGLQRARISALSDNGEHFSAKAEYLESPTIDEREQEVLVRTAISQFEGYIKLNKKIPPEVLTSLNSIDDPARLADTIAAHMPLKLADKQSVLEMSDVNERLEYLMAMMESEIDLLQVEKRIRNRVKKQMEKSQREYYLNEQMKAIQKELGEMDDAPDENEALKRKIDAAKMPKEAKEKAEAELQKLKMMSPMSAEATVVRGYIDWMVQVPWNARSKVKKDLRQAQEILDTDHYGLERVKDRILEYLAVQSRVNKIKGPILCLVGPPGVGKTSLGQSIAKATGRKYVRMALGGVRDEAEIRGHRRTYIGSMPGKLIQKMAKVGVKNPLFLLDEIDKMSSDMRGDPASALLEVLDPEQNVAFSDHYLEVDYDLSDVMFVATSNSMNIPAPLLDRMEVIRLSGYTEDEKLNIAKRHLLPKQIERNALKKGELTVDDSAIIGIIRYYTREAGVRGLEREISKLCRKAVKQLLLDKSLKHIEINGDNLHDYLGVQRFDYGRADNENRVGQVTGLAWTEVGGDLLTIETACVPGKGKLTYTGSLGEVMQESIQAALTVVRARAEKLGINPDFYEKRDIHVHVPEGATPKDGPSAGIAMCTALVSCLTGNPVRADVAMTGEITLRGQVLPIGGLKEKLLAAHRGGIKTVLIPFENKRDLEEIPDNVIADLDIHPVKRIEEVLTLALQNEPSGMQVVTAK

inhibition, inactive:
CCCCn1c(=S)[nH]c2cc(S(=O)(=O)N3CCCCC3)ccc21 -10.8%
O=C(CCCn1c(=O)oc2ccccc21)Nc1cccnc1 0.74%
CCN(CC(=O)NCc1cccs1)C(=O)c1ccccc1F -7.98%
O=C(O)c1ccc(OCC2CCCO2)cc1 (stereo not drawn) -7.47%
COc1ccc(Cl)cc1-n1c(C)cc(C(=O)OCC(=O)N2CC(=O)Nc3ccccc32)c1C 7.08%
COc1ccc(C)cc1NC(=O)CNCc1cccs1 5.01%
COc1ccc(NC(=S)NCc2cccs2)c(OC)c1 -8.04%
Cc1cc(C)n(Cc2cnc(N3CCOCC3)s2)n1 -9.37%
COC(=O)c1cccc(C(=O)N2CCC(CCC(=O)NCc3ccc(F)cc3)CC2)c1 -6.42%
CC(C)N1CCC(=NNc2ccc([N+](=O)[O-])cc2S(=O)(=O)N2CCOCC2)CC1 1.91%
Nc1cc(=O)n(Cc2ccccc2)c(=O)n1Cc1ccccc1 -0.35%
COC(=O)c1sccc1-n1cccc1C(=O)C(=O)N1CCCCC1 -3.71%
COc1ccc(NC(=O)CSc2nnc(Cc3ccccc3)c(=O)n2N)cc1 1.33%
O=C(COC(=O)CNC(=O)C1CCCCC1)Nc1cccc(F)c1 -17.9%
CCOc1cc(S(=O)(=O)NC2CC(C)(C)NC(C)(C)C2)ccc1F -9.09%
Cc1ccc(-c2nc3c(C)cc(Br)cn3c2Cc2ccccc2)cc1 -0.26%
c1ccc(Cc2c(-c3ccco3)nc3c4ccccc4ccn23)cc1 -7.97%
C/C(=N\NC(=O)NC1CCCCC1)c1ccc(OC(F)F)cc1OC(F)F -5.36%
CC(C)N(C(=O)COC(=O)c1ccccc1C(=O)N1CCN(c2ccc(F)cc2)CC1)C(C)C -12.1%
CC#CC[N+](C)(C)CCCCCC 11.3%
CCNc1nc(N)nc(-c2cc(Cl)ccc2OC)n1 -13.4%
CCOC(=O)N1CCN(C(=O)c2cn(C)c3ccc(S(=O)(=O)N(CC)CC)cc3c2=O)CC1 1.34%
O=c1oc2ccccc2c(CNc2ccccc2)c1[N+](=O)[O-] -5.51%
COCc1cc(C(C)=O)ccc1OC -3.49%
O=C1CCN(CCCc2ccccc2)CCN1CCO 1.45%
CCCN1C2CCCC1CC(NC(=O)c1cccc(OC)c1)C2 (stereo not drawn) -6.23%
Cc1ccccc1Nc1nc(N)nc(CSc2nnc3ccccn23)n1 7.49%
Cc1ccc(S(=O)(=O)N2CCN(C(=O)CSc3cc(C)ccc3C)CC2)c(C)c1 1.59%
O=C(NCCOc1cccnc1)c1ccc(OC2CCN(Cc3ccccn3)CC2)cc1 6.74%
O=C(Nc1ccn(Cc2ccccc2)n1)c1n[nH]c([N+](=O)[O-])c1Cl 1.99%
CCOC(=O)CC(NC(=O)C1c2ccccc2Oc2ccccc21)c1ccc(C)cc1 (stereo not drawn) -23.2%
CC(=O)CC[C@@H](C)O[C@@H]1OC(C)[C@H](O)CC1O (stereo partly drawn) 1.06%
Cc1ccc(S(=O)(=O)CCC(=O)OCC(=O)NCCc2ccc(S(N)(=O)=O)cc2)cc1 -12.1%
COc1ccc(N(CC(=O)NC2CCCC2)C(=O)CS(=O)CC(=O)Nc2ccc3c(c2)OCO3)cc1 (stereo not drawn) 0.46%
CC(C)C(=O)Nc1nnc(Sc2ccc(N(C)C)cc2)s1 -6.47%
CC(NC(=S)Nc1ccc(S(N)(=O)=O)cc1)c1ccc2c(c1)OCO2 (stereo not drawn) 4.89%
O=[N+]([O-])c1cccc(C=NN=Cc2ccccc2O)c1 0.97%
CCCCCCCCOC1OC(CO)C(O)C(O)C1NC(C)=O (stereo not drawn) 5.86%
c1cc(-n2cnnn2)ccc1NC1=NCCC1 -0.06%
COC(=O)C1=C(C(=O)c2ccc(C)cc2)C(c2ccccc2)n2nnnc2N1 (stereo not drawn) -7.42%
O=C(CSc1n[nH]c(-c2cccs2)n1)N1CCCCC1 0.33%
CCOC(=O)N1CCC(NC(=O)CCc2cn(C)c3ccccc23)CC1 -2.75%
COCCn1c(SCC(=O)Nc2nc(C)cs2)nnc1C(C)C 6.46%
Cc1cccn2c(=O)c3cc(C#N)c(=O)n(CCCN4CCOCC4)c3nc12 -13.8%
N#Cc1ccccc1Sc1ccccc1C(=O)OCC(=O)NC1CCCCC1 -2.35%
COc1cccc(NC(=O)N2C3CCCC2CC(NC(C)=O)C3)c1 (stereo not drawn) -2.6%
CCCCCc1ccc(-c2ccc(C(=O)O)cc2)nc1 -2.2%
CCn1cc(C(=O)NCCCN2CCCCCC2)c(=O)c2cc(S(=O)(=O)N3CCc4ccccc4C3)ccc21 1.65%
CC(C)(C)C(=O)c1c(N)[nH]c(C(=O)c2ccccc2)c1-c1ccc(F)cc1 -14.5%
CCN(CC)C(=O)CN(c1cccc(OC)c1)S(=O)(=O)c1ccc(C)cc1 -0.24%
CCOC(=O)c1cc2cc(OC)ccc2n1C1CCN(C)CC1 3.4%
CCc1ccc(CN2C(=O)c3ccccc3C2C(=O)NCC2CCCO2)cc1 (stereo not drawn) -0.17%
CCOc1ccc(NC(=O)C2CCN(C(=O)N3CCOc4ccccc43)CC2)cc1 -11.2%
CCCn1nc(C(=O)OCc2nc(N)nc(Nc3ccccc3C)n2)c2ccccc2c1=O -13.7%
COc1cc(CNCc2ccc3c(c2)OCO3)c([N+](=O)[O-])cc1OC -8.35%
Cc1nn(C)c(C)c1CN(C(=O)CCc1nnc(Cc2c[nH]c3ccccc23)o1)C(C)C 12.7%
CCOC(=O)C(=CNNc1ccsc1C(=O)OC)C(=O)OCC -2.58%
COc1ccc(COC(=O)N/N=C(\C)CC(=O)Nc2ccc(Cl)cc2)cc1 9.08%
COc1ccc(NCc2nnc(SCc3ccccc3)n2-c2ccc(OC)cc2)cc1 -3.02%
CCN(CC)C(=O)CSc1nnc(-c2ccc(S(=O)(=O)NCc3ccccc3Cl)cc2)o1 11.8%
N#CC1=C(N)Oc2cc(O)ccc2C1C1CCCCC1 (stereo not drawn) -1.88%
COc1ccc(S(=O)(=O)N2CCCCC2c2cc(C(=O)NCc3ccc(F)cc3)no2)cc1 (stereo not drawn) -3.9%
Cc1cc(NC(=O)C(C)N2C(=O)c3ccccc3S2(=O)=O)no1 (stereo not drawn) -0.19%
O=S(=O)(N1CCOCC1)N1CCN(c2ccccc2F)CC1 3.92%
COc1ccc(C(=O)CCc2ccccc2O)c(OC)c1 -6.58%
CCCOn1c(-n2nc(C)cc2C)nc2ccccc2c1=O -4.29%
CCCCC(O)(CCCC)C(=O)NN(C(=O)CCl)c1ccccc1 -2.85%
COc1cccc(CNC(=O)CCC2CCCN(C(=O)c3ccc(F)c(Cl)c3)C2)c1 (stereo not drawn) -13.9%
CSc1ncccc1C(=O)Nc1nc2ccc(F)cc2s1 7.17%
CC(=O)Nc1ccc(CN2CCN(Cc3ccc(F)c(F)c3)C(CCO)C2)cc1 (stereo not drawn) -13.9%
COCCCn1c(C(=O)NC2CCCCC2)cc2c(=O)n3cccc(C)c3nc21 -13.7%
Cc1cccc(N(Cc2ccccc2)C(=O)c2ccccc2F)c1 0.91%

inhibition, active:
COc1cccc2c1C(=O)c1c(O)c3c(c(O)c1C2=O)CC(O)(C(C)=NNC(=O)c1ccc(Cl)c(Cl)c1)CC3OC1CC(N)C(O)C(C)O1 (stereo not drawn) 636% [above what the read-out allows, likely interference]
COc1cccc2sc(N(CCCN(C)C)C(=O)CCS(=O)(=O)c3ccccc3)nc12 22.5%
COc1ccc(-c2onc3ccc(C(C)=O)cc23)cc1 97%
Cc1ccc2nc3c(cc(C(=O)NCCc4ccccc4)c(=N)n3CC3CCCO3)c(=O)n2c1 (stereo not drawn) 18.8%
N#CC1=C(N)OC2=C(C(=O)CCC2)C1C1CC=CCC1 (stereo not drawn) 20%
CC(C(=O)NC1CCCC1)N1CCN(S(=O)(=O)c2ccccc2Cl)CC1 (stereo not drawn) 17.4%
COCCn1c(N)c(NCc2ccccc2)c(=O)[nH]c1=O 31.1%
Cc1ccccc1Nc1nc(N)nc(CN2CCN(c3ccccn3)CC2)n1 16.7%
COc1ccc(Nc2ccc([N+](=O)[O-])cn2)cn1 20.9%
COc1ccc(-c2nc(CS(=O)CC(=O)NCc3ccccn3)c(C)o2)cc1 (stereo not drawn) 21.2%
COc1ccc(C2=CC(c3cccc(OC)c3)n3nnnc3N2)cc1 (stereo not drawn) 16.1%
COc1ccc(Nc2nc(-c3cccnc3)nc3ccccc23)cn1 51.2%
Nc1ccc2nc3c(=O)[nH]c(=S)[nH]c3nc2c1 182%
CCOCCN(C=O)c1cccc(OC)c1 32.6%
CC1=NN(C(=O)CCc2ccccc2O)C(O)(C(F)(F)F)C1 (stereo not drawn) 18.2%
CC(=O)NC(=S)Nc1ccc(NC(=S)NC(=O)c2ccc([N+](=O)[O-])cc2)cc1 21.3%

Source: PubChem BioAssay AID602123 (The Scripps Research Institute Molecular Screening Center, 2011)
